Screening results as filed in PubChem.
Only some compounds are listed: those with a hit (about 4% of all), similar ones and a draw of the others.
Rv3671c protease: Rv3671c (M. tuberculosis) protease inhibition; P9WHR9; inhibition, % at 5.96 µM; hit rate 0.048% among 320,000; in the data active means inhibition above about 38%;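 further: extracellular domain of Rv3671c used as enzyme; 0% = enzyme with DMSO and 100% = no enzyme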
Mtb bLac sens: beta-lactam sensitization of Mtb H37Rv; inhibition, % at 25 µM; M. tuberculosis H37Rv growth with meropenem, percent inhibition; hit rate 0.27% among 330,000; AID 434955; call rule not given here;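 further: growth measured after seven days incubation then overnight dye step; 0% = bacteria only wells and 100% = bacteria with antibiotic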
GDH-TPI inh: inhibits GDH-TPI coupling enzymes, artifact for Mtb FBA screen. inhibition, % at 4.8 µM. GDH-TPI coupled enzyme counterscreen, NADH absorbance. hit rate 1.2% among 360,000; in the data active means inhibition above about 30%;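 further: 0% = DMSO wells and 100% = wells lacking the enzyme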
UGM FP inh: Mtb UDP-galactopyranose mutase inhibition | inhibition, % at 10 µM | purified UGM, fluorescence polarization probe displacement | P9WIQ1 | hit rate 0.06% among 320,000; in the data active means inhibition above about 10%, passing the limit was not always enough; inconclusive means no clear call, values can overlap the other calls
Target sequence (P9WIQ1 whole entry, looked up): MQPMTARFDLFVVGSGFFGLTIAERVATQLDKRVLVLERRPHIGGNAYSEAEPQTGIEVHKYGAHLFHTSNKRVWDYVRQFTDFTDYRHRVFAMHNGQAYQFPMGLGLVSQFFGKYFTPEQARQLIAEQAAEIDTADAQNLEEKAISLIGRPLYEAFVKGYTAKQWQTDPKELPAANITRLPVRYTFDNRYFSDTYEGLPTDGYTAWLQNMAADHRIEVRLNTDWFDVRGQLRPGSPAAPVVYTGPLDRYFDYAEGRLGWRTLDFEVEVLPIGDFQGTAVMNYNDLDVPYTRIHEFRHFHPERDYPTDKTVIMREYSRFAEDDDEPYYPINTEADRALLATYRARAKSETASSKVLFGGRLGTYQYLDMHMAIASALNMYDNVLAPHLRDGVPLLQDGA
RecA splice inh: inhibitors of M. tuberculosis RecA intein splicing | cell-free RecA intein splicing, fluorescence | hit rate 0.75% among 290,000 | P9WHJ3 | inhibition, % (concentration not given with the values); in the data active means inhibition above about 30%; inconclusive means no clear call, values can overlap the other calls;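 further: 0% = vehicle wells and 100% = reference inhibitor control wells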
FBA Mtb inh: inhibits M. tuberculosis FBA enzyme | P9WQA3 | purified M. tuberculosis FBA, fluorescence read-out | inhibition, % at 1 µM | hit rate 2.3% among 360,000 | AID 588726; in the data active means inhibition above about 27%;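 further: 0% = vehicle and 100% = reference inhibitor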
Numbers without * were called inactive; u = inconclusive; x = no result given; + = active, no number.

SMILES	Rv3671c protease	Mtb bLac sens	GDH-TPI inh	UGM FP inh	RecA splice inh	FBA Mtb inh
COc1ccc(OC)c(C(O)c2ncc(-c3ccccc3OC)[nH]2)c1 (stereo not drawn)	x	x	4	x	x	2
CCCN(c1ccccc1F)S(=O)(=O)c1cc(-c2cc(C)no2)ccc1OC	-8	2	4	2	13	-2
Cc1c(C(=O)C(=O)N2CCC3(CC2)OCCO3)c2ccccc2n1C	-9	-6	46*	2	4	2
O=C(NNC(=O)c1ccccc1-n1cccc1)c1cccnc1	x	x	14	x	x	-1
Cc1ccc(S(=O)(=O)N2CCN(C(=O)COC(=O)/C=C/c3ccc(OC(F)F)cc3)CC2)cc1	x	x	9	x	x	5
Cc1cn(C(=O)c2ccccc2)c(=S)n1-c1ccc(Cl)cc1	2	19	34*	-3	0	0
O=C(c1cc2cc(Cl)ccc2[nH]1)N1CCN(C(=O)c2ccco2)CC1	-16	-4	-1	0	4	3
Nc1nc(NCc2ccc(Cl)cc2)nc(NCCO)c1[N+](=O)[O-]	5	-1	38*	6	x	-2
COCCNc1oc(-c2ccc(C)cc2)nc1C#N	0	2	23	0	-1	200*
Cc1cccn2c(=O)c3cc(C(=O)NC(C)C)c(=N)n(Cc4ccncc4)c3nc12	3	-13	2	-4	-383	+
COc1ccc(/C=C/C(=O)NCC(c2ccc(F)cc2)N2CCOCC2)cc1OC (stereo not drawn)	-1	6	35*	0	-2	10
COCCCNc1nc(N)c([N+](=O)[O-])c(NCc2ccccc2)n1	-10	-6	15	0	1	-4
Fc1ccc(-[n+]2nc(Nc3ccccc3)sc2-c2c(Cl)cccc2Cl)cc1	-3	69	9	0	13	-2
CNC(=O)C1Cc2c(-c3ccccc3Oc3ccccc3)ccnc2O1 (stereo not drawn)	x	x	4	x	x	-1
CN1c2ccccc2Oc2ccccc21	-2	0	5	1	-2	2
O=C(O)C/C(=C\c1ccc(N2CCOCC2)c([N+](=O)[O-])c1)c1nc2ccccc2s1	1	-4	33*	1	6	0
CCOC(=O)C(=CNc1cc(OC)ccc1-n1cccc1)C(=O)OCC	0	-4	36*	0	2	13
COc1cc(/C=N/NC(=O)c2nc(C)cc(C)n2)ccc1O	-1	2	37*	-5	-4	1
COc1ccc(NS(=O)(=O)c2cccc(C(=O)NCC(c3ccco3)N3CCCC3)c2)cc1 (stereo not drawn)	-1	-15	4	3	0	2
CCC(C)Sc1ccc(-c2nc3ccc(C)cn3c2NCc2ccccc2)cc1OC (stereo not drawn)	4	99	42*	3	-1	116*
Cc1nn(-c2ccccc2)c2sc(-c3n[nH]c(=S)o3)cc12	9	-5	42*	5	2	+
CCOC(=O)c1ccc(N2C(=O)CC(N3CCC(O)(c4ccc(Cl)cc4)CC3)C2=O)cc1 (stereo not drawn)	-4	0	39*	1	1	2
CC(C)Cn1c(SCC(=O)NC2CC2)nc2ccccc21	x	x	6	x	x	7
CC1(CC(=O)N/N=C/c2ccc(-c3cccc(C(F)(F)F)c3)o2)OCCO1	-2	3	37*	-2	-2	-2
CSc1nc(-c2ccccc2)c(C#N)c(=O)[nH]1	0	2	4	4	-3	1
SMILES	Rv3671c protease	Mtb bLac sens	GDH-TPI inh	UGM FP inh	RecA splice inh	FBA Mtb inh
O=C(CCCN1C(=O)S/C(=C\C=C\c2ccccc2)C1=O)Nc1ccc(C(=O)O)cc1	-35	-1	19	1	30*	4
CCOc1cc(/C=N/Nc2nnc(C)n2N)ccc1O	-91	0	8	1	-6	-11
CCOC(=O)C1(C)CCCN(C(=O)c2c(-c3ccccc3)noc2C)C1 (stereo not drawn)	x	x	-4	x	x	-1
CN(C)CCCNc1oc(-c2ccc(Cl)cc2)nc1C#N	3	51	17	-1	2	173*
NS(=O)(=O)c1ccc(N/N=C/C=C/c2ccccc2[N+](=O)[O-])cc1	3	3	29	1	1	-6
COc1ccc(-c2c(-c3cc(OC)cc(OC)c3)n(C)c3ccc(-c4cnc(N)nc4)cc23)cc1	2	4	5	-2	x	0
Cc1ccc(C[n+]2ccccc2)cc1	-9	-3	1	2	2	1
CN1N=C(C(=O)N=c2sc3ccccc3n2C)CCC1=O	x	x	49*	x	x	1
Cc1ccc(C(=O)N/N=C/c2ccc(-c3ccccc3[N+](=O)[O-])o2)cn1	-21	1	24	5	61*	2
O=C(Nc1cccnc1)c1ccc([N+](=O)[O-])s1	-2	99	18	-3	x	-1
O=C(N/N=C/c1ccc([N+](=O)[O-])cc1)c1[nH]ncc1Br	-11	-6	20	-3	-2	+
CC1(C)Cc2c(cnn2-c2ccc(F)cc2)C(NC(=O)c2ccc(=O)oc2)C1 (stereo not drawn)	1	-16	41*	5	0	-2
O=[N+]([O-])c1c(NCCO)cc(N2CCCCC2)c2nonc12	-5	4	13	3	x	-23
NS(=O)(=O)c1ccc(N2N=C(c3ccccc3)CC2c2cccc(Cl)c2)cc1 (stereo not drawn)	x	x	19	x	x	178*
CCOC(=O)C1C(=O)C=C(c2ccc(NS(C)(=O)=O)cc2)CC1c1ccco1 (stereo not drawn)	1	6	33*	3	-8	10
Cn1c(NCCN2CCCC2)nc2cc(-c3ccsc3)sc2c1=O	x	x	9	x	x	2
C=CC(=O)Nc1cccc(Oc2ccnc(Nc3ccc(N4CCN(C)CC4)cc3)n2)c1	x	x	2	x	x	-1
Nc1c(C(=O)NCc2ccc3c(c2)OCO3)c2nc3ccccc3nc2n1CCCN1CCOCC1	8	99	2	-2	x	10
N#Cc1c(NC(=O)c2ccccc2Cl)n(Cc2ccccc2)c2nc3ccccc3nc12	-72	15	7	2	x	35*
CC(Oc1cc2oc(=O)c3c(c2cc1Cl)CCC3)C(=O)NCc1cccnc1 (stereo not drawn)	-2	-3	6	-3	0	25
Fc1ccc(Nc2c(-c3ccco3)nc3ccccn23)cc1	9	51	4	x	-1	133*
Nc1ccc(-c2nc3c(ccc4ccccc43)[nH]2)cc1	2	-10	42*	-1	1	+
COc1ccccc1/C=C\C(=O)NCC(=O)N/N=C/c1ccc(O)cc1O	7	1	36*	4	-1	-2
CC(C)CN(C(=O)C1CCCO1)c1c(N)n(CC(C)C)c(=O)[nH]c1=O (stereo not drawn)	x	x	-2	x	x	-2
